Reference: PubChem BioAssay
Unmarked numbers belong to inactive results. The source made the active and inactive calls. Unless noted, how the calls were made is not given here.

Test system: not listed separately
Experiment: human hepatoma cell viability loss – ATP luminescence, cytotoxicity control for P. falciparum antimalarial project, primary screen (AID 2303;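 active means inhibition above 50%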;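 further: 0% = DMSO wells and 100% = digitonin-killed cells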)
Conditions: HepG2 viability, 24-48 h, at 10 µM, stronger effect = higher value

Going from `c1cncc(Oc2ccc(Nc3ccnc4cc(-c5cccc(CN6CCOCC6)c5)ccc34)cc2)c1` to `NC(=O)C1CCN(Cc2cccc(-c3ccc(-c4nc5ccc(C(F)(F)F)cc5[nH]4)cc3)c2)CC1`, the inhibition falls from 14% to 7%.

First: CCOc1ccc(Br)cc1/C=C/C(=O)Nc1ccc(C2CCN(C)CC2)cc1
Second: CCCOc1ccccc1C(=O)Nc1nonc1-c1ccc(OCC)c(OCC)c1
The inhibition of the first is lower: 30% for the first, 46% for the second.

First: CN(C)CCNC(=O)c1ccc2c(c1)n(C1CCN(S(=O)(=O)c3ccc(-c4ccccc4)cc3)CC1)c(=O)n2CC1CCCCC1
Second: CC(C)CN1CCCN(Cc2cccc(NC(=O)c3ccc(-c4ccccc4)cc3)c2)CC1
The inhibition of the first is higher: 47% for the first, 30% for the second.

First: CC(=O)Nc1ccc(CN2CCN(C(c3ccc(F)cc3)c3ccc(F)cc3)CC2)cc1
Second: Nc1ncnc2nc(-c3ccc(F)cc3)cc(-c3ccc(NC(=O)c4ccccc4)cc3)c12
The inhibition of the first is higher: 4% for the first, -6% for the second.

Going from `Cc1cc(=O)oc2c1ccc1oc(C(O)c3ccc(Cl)cc3)c(C)c12` (configuration not stated) to `Clc1ccc(-c2cc3c(NCc4ccncc4)nccc3s2)cc1`, the inhibition rises from -7% to 26%.

Going from `Cc1ccc2c(c1C)NC(=O)C21NN=C(c2ccccc2)S1` (configuration not stated) to `COc1ccc(C=NNc2cc(C)nc3c(C)cccc23)c2ccccc12`, the inhibition falls from 31% to 3%.

First: CCC(C)NC(=O)Nc1ccc(-c2cccc(-c3nc4ccccc4[nH]3)c2)cc1 (configuration not stated)
Second: O=C(Nc1cccc(-c2cccc(-c3nc4ccc(F)cc4[nH]3)c2)c1)Nc1ccc2c(c1)OCO2
The inhibition of the first is higher: 41% for the first, 30% for the second.

Going from `CCN(CC)CC#Cc1ccc2[nH]c(C)c(Cl)c(=O)c2c1` to `CCN(CCCN1CCCCC1)c1cc(C)nc(Nc2cc(C)ccc2C)n1`, the inhibition rises from 11% to 34%.

Going from `COc1cc(Cc2cnc(NCCN3CCNCC3)nc2N)ccc1OCc1ccc(C(F)(F)F)cc1` to `COc1ccc2nc3cc(Cl)ccc3c(NCCCCN3CCNCC3)c2c1`, the inhibition rises from 12% to 29%.

First: CC(C)(C)c1ccc(CNCCOc2ccc(Nc3nnc(-c4ccc(-c5ncc[nH]5)cc4)o3)c3ccccc23)cc1
Second: CN(C)CCNCc1ccc(-c2ccc(-c3nc4ccccc4[nH]3)s2)cc1
The inhibition of the first is higher: 43% for the first, -2% for the second.

Going from `CCCNCc1ccc(-c2ccc(CN(CCOC)C(=O)c3cccc(C#N)c3)cc2)nc1` to `COc1cccc2c(NCCNc3ccnc4c(OC)cccc34)ccnc12`, the inhibition rises from -2% to 11%.

With `CNC(=O)C1Cc2c([nH]c3cc(Cl)ccc23)C2(CCN(CCc3ccccc3)CC2)N1` (configuration not stated) the inhibition was 14%.

With `C[C@@H](COc1ccc(-c2ccccc2)cc1)CON1C(N)=NC(N)=NC1(C)C` the inhibition was 62% (active).
For `CC(CCON1C(N)=NC(N)=NC1(C)C)c1ccc(Cl)c(Cl)c1` (configuration not stated), the inhibition was 60% (active).
In the case of `CN(C)CC1c2[nH]c3ccccc3c2CCN1C(=O)Nc1ccc(Cl)c(Cl)c1` (configuration not stated), the inhibition is reported as 99% (active).
In the case of `C=CCc1cc(Br)ccc1OCCCON1C(N)=NC(N)=NC1(C)C`, the inhibition is reported as 61% (active).

Target: L-lactate dehydrogenase (Plasmodium falciparum (isolate CDC / Honduras)) (UniProt Q27743)
Sequence (Q27743 whole entry, looked up): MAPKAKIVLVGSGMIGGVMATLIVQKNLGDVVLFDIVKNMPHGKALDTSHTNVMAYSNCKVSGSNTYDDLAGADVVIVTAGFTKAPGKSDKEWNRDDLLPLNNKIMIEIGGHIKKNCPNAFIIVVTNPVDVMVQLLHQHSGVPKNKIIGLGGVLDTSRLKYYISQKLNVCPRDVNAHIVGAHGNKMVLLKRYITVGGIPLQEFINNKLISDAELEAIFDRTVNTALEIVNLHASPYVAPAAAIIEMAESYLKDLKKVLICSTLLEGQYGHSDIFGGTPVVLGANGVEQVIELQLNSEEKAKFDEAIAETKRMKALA
Experiment: PfLDH activity inhibition – cell lysate, 3D7 strain, counter-screen for P. falciparum growth inhibition project (AID 2304);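 further: 0% = vehicle and 100% = reference inhibitor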
Conditions: P. falciparum 3D7 crude extract, LDH APAD/NBT absorbance; at 2 µM; stronger effect = higher value

Going from `O=[N+]([O-])c1ccc(-n2nc(Cc3ccccc3)n(Cc3cccc(F)c3)c2=S)c(C(F)(F)F)c1` to `NC(=O)C1CCN(Cc2cccc(-c3ccc(-c4nc5ccc(C(F)(F)F)cc5[nH]4)cc3)c2)CC1`, the inhibition rises from -3% to 8%.

Going from `O=C(NCCN1CCC(c2ncc(-c3ccccc3)o2)CC1)c1ccc(NC(=O)c2ccc(Cl)cc2)cc1` to `COc1ccc(C2CCN(CCCCNC(=O)c3ccc(NC(=O)c4ccc(Cl)cc4)cc3)CC2)c(C)c1`, the inhibition rises from -7% to 2%.

Compared with `CC(C)c1sc(N2CCN(C)CC2)nc1C(=O)Nc1cccc2c1CCCC2`, `O=C(Nc1cccc(CN2CCCN(Cc3ccc(F)cc3)CC2)c1)c1ccc(Cl)c(Cl)c1` is higher in inhibition: -1% for the first, 7% for the second.

First: Cc1ccccc1NC(=O)C1CSCN1C(=O)OCc1ccccc1 (configuration not stated)
Second: CNC(=O)C1Cc2c([nH]c3cc(Cl)ccc23)C2(CCN(CCc3ccccc3)CC2)N1 (configuration not stated)
The inhibition of the first is lower: -1% for the first, 4% for the second.

Compared with `COc1ccc2ncc(F)c(CCN3C[C@H](CNCc4cc(F)c5c(c4)NC(=O)CO5)[C@H](O)C3)c2n1`, `COc1ccc2nc3cc(Cl)ccc3c(NCCCCN3CCNCC3)c2c1` is higher in inhibition: -7% for the first, -5% for the second.

Compared with `COc1cc(Br)ccc1N1CCN(CCCCNC(=O)c2ccc(NC(=O)c3ccc(Cl)cc3)cc2)CC1`, `O=C(Nc1ccc(C(=O)N2CCN(CCN3CCN(c4cccc(C(F)(F)F)c4)CC3)CC2)cc1)c1ccc(OC(F)(F)F)cc1` is higher in inhibition: 1% for the first, 7% for the second.

Compared with `CC(C)CCN1CCC(Oc2ccc(NC(=O)c3ccc4ncccc4c3)cc2Cl)C1` (configuration not stated), `CN(C)CC1c2[nH]c3ccccc3c2CCN1C(=O)Nc1ccc(Cl)c(Cl)c1` (configuration not stated) is lower in inhibition: -4% for the first, -6% for the second.

Compared with `CC(C)Cc1c(O)nc(SCCN2CCOCC2)[nH]c1=O`, `CCN(CCCN1CCCCC1)c1cc(C)nc(Nc2cc(C)ccc2C)n1` is higher in inhibition: 1% for the first, 2% for the second.

First: CCC[C@@H]([C@@H](CC1CCCCC1)C(=O)N[C@H](C(=O)Nc1nccs1)[C@H](C)O)N(O)C=O
Second: CN(C)CCNC(=O)c1ccc2c(c1)n(C1CCN(S(=O)(=O)c3ccc(-c4ccccc4)cc3)CC1)c(=O)n2CC1CCCCC1
The inhibition of the first is lower: -5% for the first, -2% for the second.

First: c1ccc(CNc2nc(NCCc3cnc[nH]3)nc(NCc3cccc4ccccc34)n2)cc1
Second: CC(C)(C)c1ccc(CNCCOc2ccc(Nc3nnc(-c4ccc(-c5ncc[nH]5)cc4)o3)c3ccccc23)cc1
The inhibition of the first is lower: -4% for the first, 0% for the second.

First: c1cncc(Oc2ccc(Nc3ccnc4cc(-c5cccc(CN6CCOCC6)c5)ccc34)cc2)c1
Second: CC(C)CN1CCCN(Cc2cccc(NC(=O)c3ccc(-c4ccccc4)cc3)c2)CC1
The inhibition of the first is higher: 5% for the first, 1% for the second.

First: C[C@@H](COc1ccc(-c2ccccc2)cc1)CON1C(N)=NC(N)=NC1(C)C
Second: CC(CCON1C(N)=NC(N)=NC1(C)C)c1ccc(Cl)c(Cl)c1 (configuration not stated)
The inhibition of the first is higher: 3% for the first, -3% for the second.

First: CCOc1ccc(Br)cc1/C=C/C(=O)Nc1ccc(C2CCN(C)CC2)cc1
Second: CCCOc1ccccc1C(=O)Nc1nonc1-c1ccc(OCC)c(OCC)c1
The inhibition of the first is higher: -2% for the first, -4% for the second.

`CC(=O)Nc1ccc(CN2CCN(C(c3ccc(F)cc3)c3ccc(F)cc3)CC2)cc1` and `Nc1ncnc2nc(-c3ccc(F)cc3)cc(-c3ccc(NC(=O)c4ccccc4)cc3)c12` are the same in inhibition: 0% for the first, 0% for the second.

First: Cc1cc(=O)oc2c1ccc1oc(C(O)c3ccc(Cl)cc3)c(C)c12 (configuration not stated)
Second: Clc1ccc(-c2cc3c(NCc4ccncc4)nccc3s2)cc1
The inhibition of the first is higher: 1% for the first, -1% for the second.

`Cc1ccc2c(c1C)NC(=O)C21NN=C(c2ccccc2)S1` (configuration not stated) and `COc1ccc(C=NNc2cc(C)nc3c(C)cccc23)c2ccccc12` are the same in inhibition: 0% for the first, 0% for the second.

First: CCC(C)NC(=O)Nc1ccc(-c2cccc(-c3nc4ccccc4[nH]3)c2)cc1 (configuration not stated)
Second: O=C(Nc1cccc(-c2cccc(-c3nc4ccc(F)cc4[nH]3)c2)c1)Nc1ccc2c(c1)OCO2
The inhibition of the first is higher: 7% for the first, -4% for the second.

Going from `CCN(CC)CC#Cc1ccc2[nH]c(C)c(Cl)c(=O)c2c1` to `CN(C)CCNCc1ccc(-c2ccc(-c3nc4ccccc4[nH]3)s2)cc1`, the inhibition rises from -6% to 1%.

Compared with `COc1cc(Cc2cnc(NCCN3CCNCC3)nc2N)ccc1OCc1ccc(C(F)(F)F)cc1`, `COc1cccc2c(NCCNc3ccnc4c(OC)cccc34)ccnc12` is lower in inhibition: 4% for the first, 0% for the second.

First: C=CCc1cc(Br)ccc1OCCCON1C(N)=NC(N)=NC1(C)C
Second: CCCNCc1ccc(-c2ccc(CN(CCOC)C(=O)c3cccc(C#N)c3)cc2)nc1
The inhibition of the first is higher: 2% for the first, -2% for the second.
